# Experimental data: PubChem BioAssay
# Active and inactive are the calls of the source.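 Rule for the calls: active = Her2 level under about 52% in both replicate screens, with viability over 70% of control (limit read from the data); inconclusive = Her2 under the limit in one screen only, or viability under 70%; inactive = Her2 level above the set limit.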
# System: not listed separately
# Test: Her2 expression decrease, cell viability multiplex – SKBR3 breast tumor cells, AlphaScreen, ATP viability, primary screen (AID 461);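 for Her2 level: lower value means less Her2 protein in the cells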;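 for viability: percent of carrier control wells set as 100% viability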
# Details: SKBR3 Her2 protein level, 18-24 h, measured here: SKBR3 viability, ATP luminescence, at 10 µM
row,Compound,viability [%]
1,O=C(O)CC1SC(=Nc2cccc(C(F)(F)F)c2)NC1=O (stereo unspecified),111
2,CCOC(=O)Nc1sc(=S)n(C)c1C,92.5
3,CCCn1nc(NS(=O)(=O)c2ccccc2)c2cc3ccccc3nc21,91.5
4,COc1ccc2[nH]c(=O)c(CN(Cc3cccs3)S(=O)(=O)c3cccc4nsnc34)cc2c1,96.5
5,CC(C)C(c1nnnn1CC1CCCO1)N1CCN(Cc2ccc3c(c2)OCO3)CC1 (stereo unspecified),102
6,COc1cc2c(cc1NC(=O)CN1CCN(S(=O)(=O)c3ccc(F)cc3)CC1)oc1ccccc12,93.5
7,CCCn1c2c(c(O)c(C(=O)Nc3ccc(C)cn3)c1=O)CCCC2,102
8,O=S(=O)(Nc1cccnc1)c1cc(Cl)ccc1Cl,77.5
9,CCN(CC(=O)Nc1ccc(S(N)(=O)=O)cc1)S(=O)(=O)c1cc(C)ccc1OC,76.5
10,O=S(=O)(NCC(c1cccnc1)N1CCN(c2ccccc2)CC1)c1cc(F)ccc1F (stereo unspecified),98.5
11,Cc1ccc2oc(C(=O)Nc3c(C)n(C)n(-c4ccccc4)c3=O)c(C)c2c1,84.5
12,C/C=C/c1ccc(OCCn2cncn2)c(OC)c1,98.5
13,Cc1ccnc(SCCn2c(N3CCCCC3)nc3c2c(=O)n(C)c(=O)n3C)n1,76.5
14,CCN(CC)S(=O)(=O)c1ccc(NC2c3ccccc3C(=O)N2CCN2CCOCC2)cc1 (stereo unspecified),101
15,CCC(=O)OCCn1c(=O)c2cc3c(=O)n(CCOC(=O)CC)c(=O)c3cc2c1=O,99
16,Cc1cc(Br)ccc1NC(=O)CCN1C(=O)c2ccncc2C1=O,104
17,Cc1cc(C(=O)O)ccc1-n1c(C)ccc1C,100
18,Cc1nn(-c2ccc(F)cc2)c2sc(C(=O)OCC(=O)N3CCC(C)CC3)cc12,93
19,CCOCCCNC(=O)C1CCN(C(=O)Nc2ccc(Cl)cc2)CC1,103
20,CCOc1ccccc1NC(=O)CN(c1ccc(C)cc1)S(=O)(=O)c1c(C)noc1C,133
21,CC(C)(CO)NC(=O)CCCOc1ccc(Cl)cc1Cl,97

# Molecular target: Receptor tyrosine-protein kinase erbB-2 (Homo sapiens) (UniProt P04626)
# Sequence (P04626 whole entry, looked up): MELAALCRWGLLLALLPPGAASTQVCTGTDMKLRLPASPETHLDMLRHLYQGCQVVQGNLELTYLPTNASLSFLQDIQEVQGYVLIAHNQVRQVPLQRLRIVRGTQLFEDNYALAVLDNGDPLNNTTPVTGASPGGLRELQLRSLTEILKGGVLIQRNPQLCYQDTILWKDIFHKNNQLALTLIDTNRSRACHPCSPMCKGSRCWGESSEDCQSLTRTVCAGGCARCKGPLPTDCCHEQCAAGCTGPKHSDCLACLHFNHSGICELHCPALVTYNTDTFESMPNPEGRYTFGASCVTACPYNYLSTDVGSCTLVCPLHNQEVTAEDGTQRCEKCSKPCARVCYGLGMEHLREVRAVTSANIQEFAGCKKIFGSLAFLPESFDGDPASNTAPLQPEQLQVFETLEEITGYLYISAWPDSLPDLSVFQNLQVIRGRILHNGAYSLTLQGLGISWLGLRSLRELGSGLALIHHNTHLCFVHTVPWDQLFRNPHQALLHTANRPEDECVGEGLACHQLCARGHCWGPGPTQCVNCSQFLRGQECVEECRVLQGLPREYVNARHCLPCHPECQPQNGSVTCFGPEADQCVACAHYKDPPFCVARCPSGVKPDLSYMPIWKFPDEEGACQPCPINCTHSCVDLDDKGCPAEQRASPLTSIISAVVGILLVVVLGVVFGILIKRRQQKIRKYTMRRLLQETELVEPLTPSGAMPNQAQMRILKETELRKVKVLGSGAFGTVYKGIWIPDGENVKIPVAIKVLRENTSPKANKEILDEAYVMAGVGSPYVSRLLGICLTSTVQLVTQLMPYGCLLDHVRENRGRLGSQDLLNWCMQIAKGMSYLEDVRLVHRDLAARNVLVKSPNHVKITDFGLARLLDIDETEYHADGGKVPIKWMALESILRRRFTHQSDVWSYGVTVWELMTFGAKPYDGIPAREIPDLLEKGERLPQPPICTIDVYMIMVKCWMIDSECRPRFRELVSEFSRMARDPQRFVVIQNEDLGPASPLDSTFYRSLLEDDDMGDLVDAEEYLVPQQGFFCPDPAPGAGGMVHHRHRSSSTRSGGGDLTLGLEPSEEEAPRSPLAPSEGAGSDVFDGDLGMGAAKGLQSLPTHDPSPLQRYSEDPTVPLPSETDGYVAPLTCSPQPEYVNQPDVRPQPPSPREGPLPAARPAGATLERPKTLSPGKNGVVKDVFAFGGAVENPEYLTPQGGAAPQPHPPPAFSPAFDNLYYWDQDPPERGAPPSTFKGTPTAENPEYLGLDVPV
# Test: as above
# Details: 18-24 h, at 10 µM, stronger effect = lower value
row,Compound,Her2 level
1,CN=C1CC(C)(C)CC(=O)/C1=C(/O)CCC(=O)NC,84% (inactive)
2,CC(C)(C)NC(=O)Cn1nnc(-c2cccs2)n1,84% (inactive)
3,Nc1nnc(SCC(=O)N2CCc3ccccc32)n1-c1ccccc1,80% (inactive)
4,O=C(CSc1ncnc2c1oc1ccccc12)Nc1ccccc1F,101% (inactive)
5,O=C(Nc1cccc(C(F)(F)F)c1)c1cccnc1N1CCCC1,102% (inactive)
6,Cc1cc(C(F)(F)F)nn1Cc1ccc(C(=O)NCc2ccco2)o1,105% (inactive)
7,O=C(C1CCCN(S(=O)(=O)c2cccnc2)C1)N1CCN(c2ccccn2)CC1 (stereo unspecified),122% (inactive)
8,O=C(CCn1c(=S)[nH]c2cc3c(cc2c1=O)OCO3)N1CCN(C2CCCCC2)CC1,82.5% (inactive)
9,CC(C)CC(=O)CN1C(=O)C2(OCCO2)c2ccccc21,107% (inactive)
10,CNC(=O)CN(C#N)c1nc(N(C)C)nc(N(C)C)n1,112% (inactive)
11,O=C(Oc1ccc2c(c1)CCC2)N1CCOCC1,144% (inactive)
12,CCCn1c(N2CCN(CC(=O)Nc3ccc4c(c3)OCCO4)CC2)nc2ccccc21,96% (inactive)
13,COCc1ccccc1Cn1cnc2c1c(=O)n(C)c(=O)n2C,77.5% (inactive)
14,O=C(Nc1ccc(N2CCOCC2)cc1)c1cc2ccccc2o1,117% (inactive)
15,COc1ccc(N2C(=O)CC(NC3CC3)C2=O)cc1 (stereo unspecified),89.5% (inactive)
16,COc1cccc(C(=O)NCc2nnc(SCC(=O)Nc3nccs3)n2-c2ccccc2)c1,108% (inactive)
17,COCCCN1C(=O)C(O)=C(C(=O)c2ccco2)C1c1ccc(Br)cc1 (stereo unspecified),89.5% (inactive)
18,Cc1cccc(N2C(=O)CC(N3CCN(Cc4ccc(Cl)cc4)CC3)C2=O)c1 (stereo unspecified),100% (inactive)
19,CS(=O)(=O)N(CC(=O)Nc1ccc2c(c1)OCCO2)Cc1ccccc1,92% (inactive)
20,O=C(O)CC1SC(=Nc2cccc(C(F)(F)F)c2)NC1=O (stereo unspecified),94.5% (inactive)

row,Compound,Her2 level
1,CCOC(=O)Nc1sc(=S)n(C)c1C,96% (inactive)
2,CCCn1nc(NS(=O)(=O)c2ccccc2)c2cc3ccccc3nc21,94.5% (inactive)
3,COc1ccc2[nH]c(=O)c(CN(Cc3cccs3)S(=O)(=O)c3cccc4nsnc34)cc2c1,80% (inactive)
4,CC(C)C(c1nnnn1CC1CCCO1)N1CCN(Cc2ccc3c(c2)OCO3)CC1 (stereo unspecified),82.5% (inactive)
5,COc1cc2c(cc1NC(=O)CN1CCN(S(=O)(=O)c3ccc(F)cc3)CC1)oc1ccccc12,105% (inactive)
6,CCCn1c2c(c(O)c(C(=O)Nc3ccc(C)cn3)c1=O)CCCC2,82.5% (inactive)
7,O=S(=O)(Nc1cccnc1)c1cc(Cl)ccc1Cl,96% (inactive)
8,CCN(CC(=O)Nc1ccc(S(N)(=O)=O)cc1)S(=O)(=O)c1cc(C)ccc1OC,105% (inactive)
9,O=S(=O)(NCC(c1cccnc1)N1CCN(c2ccccc2)CC1)c1cc(F)ccc1F (stereo unspecified),87% (inactive)
10,Cc1ccc2oc(C(=O)Nc3c(C)n(C)n(-c4ccccc4)c3=O)c(C)c2c1,102% (inactive)
11,C/C=C/c1ccc(OCCn2cncn2)c(OC)c1,126% (inactive)
12,Cc1ccnc(SCCn2c(N3CCCCC3)nc3c2c(=O)n(C)c(=O)n3C)n1,88.5% (inactive)
13,CCN(CC)S(=O)(=O)c1ccc(NC2c3ccccc3C(=O)N2CCN2CCOCC2)cc1 (stereo unspecified),105% (inactive)
14,CCC(=O)OCCn1c(=O)c2cc3c(=O)n(CCOC(=O)CC)c(=O)c3cc2c1=O,135% (inactive)
15,Cc1cc(Br)ccc1NC(=O)CCN1C(=O)c2ccncc2C1=O,113% (inactive)
16,Cc1cc(C(=O)O)ccc1-n1c(C)ccc1C,92% (inactive)
17,Cc1nn(-c2ccc(F)cc2)c2sc(C(=O)OCC(=O)N3CCC(C)CC3)cc12,102% (inactive)
18,CCOCCCNC(=O)C1CCN(C(=O)Nc2ccc(Cl)cc2)CC1,92.5% (inactive)
19,CCOc1ccccc1NC(=O)CN(c1ccc(C)cc1)S(=O)(=O)c1c(C)noc1C,87% (inactive)
20,CC(C)(CO)NC(=O)CCCOc1ccc(Cl)cc1Cl,104% (inactive)
